Screens: PubChem, National Center for Advancing Translational Sciences (NCATS)
p53ts 39C tox: qHTS Screen for Compounds that Selectively Target Cancer Cells with p53 Mutations: Cytotoxicity of p53ts Cells at the Nonpermissive Temperature | 130,000 compounds, 1.5% hits | H1299-p53A138V viability at 39C, ATP luminescence, 24 h | Potency, µM (series often up to 46.1 µM), without a hit: at the highest dose activity change, negative = cell killing, usual class: cytotoxic; note: % is set by controls: 0 for no effect and ±100 for the full control effect; nearly all actives have a fitted effect of over 55% in size
Imprint erasure: qHTS Assay for Compounds that Induce Erasure of Genomic Imprints; Potency, µM (doses to about 60.7 µM), for inactives: top-dose activity change, positive = activation, hits mostly activators; 110,000 compounds, 0.02% hits; AID 1948, 2009; mouse ES Peg3-LacZ reporter, beta-gal luminescence, 40 h
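Imprint erasure is scored as LacZ activity from the silenced maternal Peg3 allele in feeder-free female ES cells cultured 40 h with LIF. Luminescence is normalized to in-plate negative controls and fitted to the Hill equation.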
IkB sig inh: IkB Signaling; ABC-DLBCL IkBa-CBG/CBR dual luciferase ratio, 4 h; response scale: scaled: untreated 0%, proteasome inhibitor 100%; Potency, µM (top dose mostly 57.1 µM), inactives show at the top dose IkBa stabilization activation; 110,000 compounds, 0.04% hits; AID 445, 2006; active = well fitted curve in the direction sought with a large enough effect in the signal ratio, not every such curve was filed as active; inconclusive = small, poorly fitted or top-dose-only effect, or a change in a side signal; the % refers to the signal ratio;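 note: the direction sought is a rising ratio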
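Luminescence ratio of IκBα-fused green versus native red beetle luciferase in OCI-Ly3 cells, 4 h post-doxycycline with compound; red signal alone, scaled from basal (0%) to zero light (-100%), flagged nonspecific or cytotoxic effects.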
p53ts 32C kill: qHTS Screen for Compounds that Selectively Target Cancer Cells with p53 Mutations: Cytotoxicity of p53ts Cells at the Permissive Temperature; H1299-p53A138V at 32C, ATP luminescence viability, 24 h; Potency, µM (top dose mostly 46.1 µM), without a hit: top-dose activity change, negative = cytotoxicity, usual class: cytotoxic; 130,000 compounds, 0.93% hits;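 note: 0% = DMSO and -100% = full killing by reference compound; nearly all actives have a fitted effect of over 55% in size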
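Viability by ATPlite luminescence after 24 h compound treatment (up to 46 uM) at the permissive 32C. Cells are H1299 carrying p53 A138V. Scale runs from DMSO basal to 100 uM tamoxifen as full kill; AC50 from Hill fits.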
Numbers without * were called inactive; [ ] = remark or other dose. Sampled rows, rich in hits. Any-hit rate of the full collection: about 1.8%. Unless noted, calls come from the whole dose curve; as a rule, active = well fitted curve in the direction sought with a large enough effect; inconclusive = small, poorly fitted or top-dose-only effect, or another doubt; inactive = no such curve, though single readings can be large; an effect the other way counts as inactive or inconclusive. Potency is the fitted concentration of half-maximal effect.

`O=S(=O)(NCCO)c1cccc2cccnc12` gave p53ts 39C tox 3%, Imprint erasure 2%, IkB sig inh 2% and p53ts 32C kill 6%.
Screening COc1ccc(-c2coc3c(OC)c(OC)cc(O)c3c2=O)cc1 returned p53ts 39C tox -8%, Imprint erasure -17% and p53ts 32C kill -14%.
For CCc1ccccc1N1CC(c2nc3ccccc3n2CCCOc2ccc(Cl)cc2)CC1=O (stereo not given) the results were p53ts 39C tox 20µM*, Imprint erasure -13%[10.9 µM], IkB sig inh inconclusive and p53ts 32C kill inconclusive.
O=C(/C=C/Nc1ccccc1Br)c1ccccn1 was read as p53ts 39C tox 1.3µM*, Imprint erasure -94%, IkB sig inh inconclusive and p53ts 32C kill 0.79µM*.
Screening CCOc1ccc(-n2nc3ccc(NC(=O)COc4ccccc4)cc3n2)cc1 returned p53ts 39C tox 10%, Imprint erasure -3%[10.9 µM], IkB sig inh -2% and p53ts 32C kill -7%.
For Cc1cccc(C#Cc2ccccc2)n1 the results were p53ts 39C tox inconclusive, Imprint erasure -44%, IkB sig inh 0% and p53ts 32C kill 13µM*.
For Cc1ccc(C(=O)Nc2ccc(F)cc2)cc1S(=O)(=O)N1CCOCC1 the results were p53ts 39C tox -16%, Imprint erasure -18%[10.9 µM], IkB sig inh inconclusive and p53ts 32C kill -12%.
`CCCCCCCCC(=O)NCc1cc(OC)c(O)cc1I` gave p53ts 39C tox 32µM*, Imprint erasure -7%, IkB sig inh inconclusive and p53ts 32C kill 4%.
Screening Cc1ccc2nc(N(Cc3cccnc3)C(=O)c3cccs3)sc2c1 returned p53ts 39C tox -28%, Imprint erasure -11%[10.9 µM], IkB sig inh inconclusive and p53ts 32C kill -4%.
Screening Cc1cc(C)c2sc(N(Cc3cccnc3)C(=O)CCS(=O)(=O)c3ccccc3)nc2c1 returned p53ts 39C tox 16µM*, Imprint erasure 19%[10.9 µM], IkB sig inh 1% and p53ts 32C kill -1%.
`Cc1csc(SCC(=O)c2cc(C)n(Cc3cccs3)c2C)n1` gave p53ts 39C tox 13µM*, Imprint erasure -34%, IkB sig inh inconclusive and p53ts 32C kill 13µM*.
CCOc1ccc(Nc2nc(-c3cccc(Cl)c3)c3c(n2)-c2ccccc2OC3)cc1 was read as p53ts 39C tox 10µM*, Imprint erasure -33%[10.9 µM], IkB sig inh -5% and p53ts 32C kill inconclusive.
`O=C(c1cc(-c2ccc(F)cc2)on1)N1CCCC1` gave p53ts 39C tox 10µM*, Imprint erasure -65%, IkB sig inh inconclusive and p53ts 32C kill 16µM*.
Screening CCCCCCCNS(=O)(=O)c1cccc2c(Cl)cccc12 returned p53ts 39C tox inconclusive, Imprint erasure -23%, IkB sig inh inconclusive and p53ts 32C kill -29%.
For CC1CCCN(C(=O)CSc2c3c(nc4cc(Cl)ccc24)CCCC3)C1 (stereo not given) the results were p53ts 39C tox inconclusive, Imprint erasure -14%[10.9 µM], IkB sig inh 9% and p53ts 32C kill 25µM*.
Screening COc1cccc(NC(=O)c2cnc(SCC(=O)N3CCOCC3)n(C)c2=O)c1 returned p53ts 39C tox 13µM*, Imprint erasure -80%[10.9 µM], IkB sig inh inconclusive and p53ts 32C kill 10%.
Screening NNc1nncc2ccccc12 returned p53ts 39C tox 10µM*, Imprint erasure -14%, IkB sig inh 4%[25.6 µM] and p53ts 32C kill 7.9µM*.
Screening CCOC(=O)c1cc2c(=O)n3ccccc3nc2n(CCCOC)c1=NC(=O)c1c(-c2c(F)cccc2Cl)noc1C returned p53ts 39C tox -4%, Imprint erasure -5%[10.9 µM], IkB sig inh -1% and p53ts 32C kill -2%.
O=C1O/C(=C\Br)CC[C@@H]1c1cccc2ccccc12 was read as p53ts 39C tox 20µM*, IkB sig inh 5% and p53ts 32C kill 20µM*.
`COc1ccc(CNc2ccnc(-c3ccc(N(C)C)cc3)n2)c(OC)c1` gave p53ts 39C tox -4%, Imprint erasure inconclusive, IkB sig inh 8%[11.4 µM] and p53ts 32C kill -1%.
`CCCCS(=O)(=O)c1oc(-c2ccc(F)cc2)nc1S(=O)(=O)c1ccc(C)cc1` gave p53ts 39C tox 4µM*, Imprint erasure -37%[10.9 µM], IkB sig inh inconclusive and p53ts 32C kill 13µM*.
COc1ccccc1-c1cc(C(F)(F)F)nc(S(=O)(=O)CCCC(=O)N2CCOCC2)n1 was read as p53ts 39C tox inconclusive, Imprint erasure -24%, IkB sig inh inconclusive and p53ts 32C kill inconclusive.
For Cc1ccc2[nH]cc(C(c3ccccc3)c3cccs3)c2c1 (stereo not given) the results were p53ts 39C tox inconclusive, Imprint erasure 11%[10.9 µM], IkB sig inh inconclusive and p53ts 32C kill inconclusive.
`O=C(Nc1ccc2nc(-c3ccco3)[nH]c2c1)c1cccs1` gave p53ts 39C tox 13µM*, Imprint erasure -12%, IkB sig inh 9% and p53ts 32C kill 10µM*.
For CC(C)COc1ccc(C(=O)NCc2ccco2)cc1 the results were p53ts 39C tox -6%, Imprint erasure -21%, IkB sig inh 0% and p53ts 32C kill -10%.
Screening CCOC(=O)c1[nH]c2ccc(OC)cc2c1NC(=S)N1CCN(c2ccc(F)cc2)CC1 returned p53ts 39C tox -7% and p53ts 32C kill -20%.
`CCOC(=O)c1ccc(NC(=O)c2ccc(C)c(S(=O)(=O)N3CCOCC3)c2)cc1` gave p53ts 39C tox inconclusive, Imprint erasure -22%, IkB sig inh inconclusive and p53ts 32C kill 16µM*.
Cc1ccc(C)c(N2CCN(C(=O)C3CCN(C(=O)c4cc5sccc5n4C)CC3)CC2)c1 was read as p53ts 39C tox -26%, Imprint erasure -17%[10.9 µM], IkB sig inh inconclusive and p53ts 32C kill 28%.
For CC(C)(C)OC(=O)N1CCC(c2c(C(=O)NCCN3CCC(Cc4ccccc4)CC3)cnn2-c2cccc(Cl)c2)CC1 the results were p53ts 39C tox 20µM*, Imprint erasure -23%[10.9 µM], IkB sig inh inconclusive and p53ts 32C kill inconclusive.
Screening Cc1cn2c(=O)cc(COC(=O)COc3ccccc3C)nc2s1 returned p53ts 39C tox -6%, Imprint erasure -3%[10.9 µM], IkB sig inh 0% and p53ts 32C kill 3%.
`CCCSc1oc(-c2cccs2)nc1S(=O)(=O)c1ccc(C)cc1` gave p53ts 39C tox 1%, Imprint erasure -19%[10.9 µM], IkB sig inh inconclusive and p53ts 32C kill 1%.
`COc1ccccc1N1CCN(c2nc(-c3ccccc3)cc(C(F)(F)F)n2)CC1` gave p53ts 39C tox 18%, Imprint erasure -8%, IkB sig inh 0% and p53ts 32C kill -4%.
For O=C(O)c1cc2c(cc1S(=O)(=O)O)[C@H]1[C@@H]([C@H]3[C@H]2[C@@]2(Cl)C(Cl)=C(Cl)[C@]3(Cl)C2(Cl)Cl)[C@]2(Cl)C(Cl)=C(Cl)[C@@]1(Cl)C2(Cl)Cl the results were p53ts 39C tox 3%[9.22 µM], IkB sig inh 2%[11.4 µM] and p53ts 32C kill -7%[9.22 µM].
O=C(NCc1ccc(Cl)cc1)C1CCC(CNS(=O)(=O)c2ccccc2)CC1 (stereo not given) was read as p53ts 39C tox -19%, Imprint erasure -22%[10.9 µM], IkB sig inh 1% and p53ts 32C kill -12%.
`CC(C)(C)c1ccc(C(=O)Nc2nnc3n2CCS3)cc1` gave p53ts 39C tox 13µM*, Imprint erasure -20%[10.9 µM], IkB sig inh inconclusive and p53ts 32C kill inconclusive.
O=C(Nc1nc(-c2ccccn2)cs1)c1ccc(Cl)s1 was read as p53ts 39C tox 4%, Imprint erasure -13%, IkB sig inh 1µM* and p53ts 32C kill 16%.
CCc1ccc(Nc2cc(C)nc3nc(Cc4ccc(Cl)cc4)nn23)cc1 was read as p53ts 39C tox 20µM*, Imprint erasure -14%[10.9 µM], IkB sig inh inconclusive and p53ts 32C kill -12%.
